Results on twelve molecules are retold here after ChEMBL document CHEMBL3433997, “St. Jude Leishmania screening dataset” (2016).

The structures appear in SMILES notation.

Holding throughout (type): functional
Assay [1] concerns the target Solute carrier family 2, facilitated glucose transporter member 1 (Homo sapiens) (UniProt P11166). As to the kind of experiment: ST_JUDE_LEISH: Cytotoxicity at 2uM final concentration against transgenic Leishmania Mexicana promastigotes LmGLUT1 that are glucose transport deficient and complemented with the human glucose transporter GLUT1. Activity is measured by DNA content using SYBR green in vitro.

Assay [2] concerns the target Hexose transporter 1 (Plasmodium falciparum) (UniProt O97467). Description: ST_JUDE_LEISH: Cytotoxicity at 2uM final concentration against transgenic Leishmania Mexicana promastigotes LmPfHT that are glucose transport deficient and complemented with the Plasmodium falciparum hexose transporter. Activity is measured by DNA content using SYBR green in vitro.
The target in assay [3] is Glucose transporter (Leishmania mexicana) (UniProt O61059). Description: ST_JUDE_LEISH: Cytotoxicity at 2uM final concentration against transgenic Leishmania Mexicana promastigotes LmGT2 that are glucose transport deficient and complemented with the L. Mexicana glucose transporter 2. Activity is measured by DNA content using SYBR green in vitro.

Sequence of Solute carrier family 2, facilitated glucose transporter member 1 (Homo sapiens) (P11166 whole entry): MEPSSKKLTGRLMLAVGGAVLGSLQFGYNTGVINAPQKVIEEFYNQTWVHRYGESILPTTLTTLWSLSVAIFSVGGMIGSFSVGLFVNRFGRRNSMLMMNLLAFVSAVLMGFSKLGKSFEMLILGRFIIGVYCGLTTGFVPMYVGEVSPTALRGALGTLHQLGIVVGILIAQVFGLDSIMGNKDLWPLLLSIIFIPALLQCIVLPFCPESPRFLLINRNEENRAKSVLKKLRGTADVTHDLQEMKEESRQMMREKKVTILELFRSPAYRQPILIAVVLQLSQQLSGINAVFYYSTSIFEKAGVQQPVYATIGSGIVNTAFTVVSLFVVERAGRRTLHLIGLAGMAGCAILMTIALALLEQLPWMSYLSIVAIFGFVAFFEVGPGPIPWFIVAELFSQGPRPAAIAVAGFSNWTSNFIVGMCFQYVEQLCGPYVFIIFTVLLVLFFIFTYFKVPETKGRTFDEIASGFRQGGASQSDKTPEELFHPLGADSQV

Take `CN(C)c1ccc(-c2ccc(C(=O)NC3CCN(Cc4ccccc4)CC3)s2)cc1`: the inhibition (as a rule, the relative decrease from the control value, in per cent) in assay [1] came out at 1.65%; in assay [2], 0.56%; in assay [3] it was 1.83%.
For the molecule `O=c1cc(NCCCNCc2ccc(C(F)(F)F)c(F)c2)[nH]c2ccccc12`, the inhibition in assay [1] was 0.24%; in assay [2] it was 0.58%; in assay [3], -0.68%.
Taken in the same sequence, the figures for `CN1CCN(c2ccnc3ccc(NC(=O)N(C)c4ccc(Cl)c(Cl)c4)cc23)CC1` were -0.11%, 0.31% and 1.72%.
`CCc1cn2c3c(cc(C(=O)N[C@@H](Cc4cccc(Cl)c4)[C@H](O)CNC4CC4)cc13)N(C)S(=O)(=O)CC2`: the inhibition is -0.47% in assay [1], -1.46% in assay [2] and -2.88% in assay [3].
Taken in the same sequence, the figures for `c1ccc(Nc2nc(-c3ccccn3)cs2)nc1` were -0.62%, 0.38% and -2.43%.
Taken in the same sequence, the figures for `CS(=O)(=O)Cc1ccc(Nc2nccc(N3CCCc4cc(NC(=O)Nc5cccc(C(F)(F)F)c5)ccc43)n2)cc1` were 9.54%, 15.9% and 2.08%.
The matching figures for `N=C(Nc1nc(-c2ccccn2)cc2ccccc12)c1cccc(Cl)c1`: 50.7%, 48.7% and 18.1%.
Take `CCCCc1ccc(-c2nc(NC(=O)Nc3[nH]c(-c4ccccc4)nc3C(=O)OCC)c(C(=O)OCC)[nH]2)cc1`: the inhibition was 3.65% in assay [1], 0.82% in assay [2] and -0.95% in assay [3].
The matching figures for `O=C(Nc1cccc(CN2CCCN(Cc3ccc(O)cc3)CC2)c1)c1ccc2ccccc2n1`: 2.74%, 2.83% and -3.88%.
Taken in the same sequence, the figures for `Cc1cccc2nc(-c3ccc(-c4cccc(NC(=O)Nc5ccsc5)c4)cc3)[nH]c12` were 1.48%, 0.08% and -1.47%.
Taken in the same sequence, the figures for `O=c1[nH]ccc2nc(N[C@@H]3CCNC3)nc(Nc3ccc4c(c3)S(=O)(=O)CC4)c12` were 5.93%, 1.38% and 4.85%.
In the case of `COc1ccc2c(CNCCCCCCNCc3c(OC)ccc4cc(OC)ccc34)c(OC)ccc2c1`, the inhibition turned out to be 109% in assay [1], 107% in assay [2] and 112% in assay [3].
